# Screening data: PubChem, National Center for Advancing Translational Sciences (NCATS)
# TDP1 cell noCPT: qHTS for Inhibitors of human tyrosyl-DNA phosphodiesterase 1 (TDP1): qHTS in cells in absence of CPT. DT40 Tdp1-/- hTDP1 cells, no CPT, ATP luminescence, 48 h. Potency, µM (series often up to 46.2 µM), for the others: at the top dose activity change, negative = growth inhibition, most hits filed as inhibitors. 15% of 420,000 active; note: nearly all actives have a fitted effect of over 55% in size
#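 Chicken DT40 Tdp1-/- cells stably complemented with human TDP1 were seeded at 400 cells/well with DMSO in place of 20 nM camptothecin. After compound pinning, cells grew at least 48 hr at 37 °C; viability read by CellTiter-Glo luminescence.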
# VP16 counter: counter-screen for ROR gamma inhibitors: Gal4-VP16 reporter; Drosophila S2 Gal4-VP16 UAS-luciferase, luminescence, 20 h; Potency, µM (top dose mostly 53.6 µM), inactives show at the highest dose activity, negative = inhibition, hits mostly inhibitors; 3.5% of 310,000 active; AID 2546;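 note: Gal4-VP16 expression switched on by copper sulfate through the metallothionein promoter; nearly all actives have a fitted effect of over 50% in size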
# TDP1 inh: TDP1 (human) enzyme inhibition | 0.28% of 350,000 active | Q9NUW8 | Potency, µM (doses to about 130 µM), without a hit: top-dose activity change, negative = inhibition, most hits filed as inhibitors | recombinant TDP1, AlphaScreen DNA substrate cleavage; note: nearly all actives have a fitted effect of over 40% in size
# Target sequence (Q9NUW8 whole entry, looked up): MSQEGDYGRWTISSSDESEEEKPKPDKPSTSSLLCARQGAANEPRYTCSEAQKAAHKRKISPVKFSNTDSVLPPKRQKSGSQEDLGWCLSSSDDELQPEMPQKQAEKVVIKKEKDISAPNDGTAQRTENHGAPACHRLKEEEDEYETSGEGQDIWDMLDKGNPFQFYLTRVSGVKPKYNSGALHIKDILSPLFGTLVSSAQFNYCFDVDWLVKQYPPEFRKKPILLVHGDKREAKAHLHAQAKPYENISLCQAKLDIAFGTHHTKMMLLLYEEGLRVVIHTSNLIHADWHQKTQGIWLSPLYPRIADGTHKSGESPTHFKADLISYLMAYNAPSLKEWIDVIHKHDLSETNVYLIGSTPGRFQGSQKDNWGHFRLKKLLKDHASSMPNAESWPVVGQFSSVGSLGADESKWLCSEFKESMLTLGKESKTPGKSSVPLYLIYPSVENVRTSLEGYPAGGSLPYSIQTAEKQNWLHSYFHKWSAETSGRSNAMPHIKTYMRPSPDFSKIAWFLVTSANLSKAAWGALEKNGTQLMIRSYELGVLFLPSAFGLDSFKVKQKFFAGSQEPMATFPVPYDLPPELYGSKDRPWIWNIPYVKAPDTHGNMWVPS
#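 Compounds were preincubated with Tdp1 (1 nM final) for 15 min at room temperature before substrate (15 nM final) started a 5 min reaction; beads (10 ug/ml final) were then added for 10 min before AlphaScreen detection.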
# TDP1 cell CPT: DT40-hTDP1 cell growth loss with CPT. 12% of 420,000 active. Potency, µM (doses to about 46.2 µM), without a hit: at the top dose activity change, negative = growth inhibition, usual class: inhibitors. chicken DT40 Tdp1-/-;hTDP1 cells + 20 nM CPT, ATP luminescence, 48 h; note: nearly all actives have a fitted effect of over 55% in size
#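 Chicken DT40 Tdp1-/- cells complemented with human TDP1, 400 cells/well, exposed to compounds plus 20 nM camptothecin for at least 48 h at 37 C; viability read as ATP content by CellTiter-Glo luminescence.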
# RORg inh: ROR gamma (mouse) transcription inhibition; P51450; Drosophila S2 Gal4-RORgamma UAS-luciferase reporter, 20 h; Potency, µM (top dose mostly 53.6 µM), for inactives: at the highest dose activity change, negative = inhibition, most hits filed as inhibitors; 5.4% of 310,000 active; note: nearly all actives have a fitted effect of over 60% in size
#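 Drosophila S2 cells stably expressing Gal4-DBD/mouse RORγ fusion under metallothionein promoter plus UAS-luciferase; compound 1 h, then 700 uM CuSO4 induction for 20 h at ambient temperature; inhibition read as reduced luminescence.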
# * = called active by the depositor; ? = inconclusive; . = no result given; [ ] = another dose, or the depositor's remark. Sampled rows, rich in hits. Any-hit rate of the full collection: about 19%. Calls come from the whole dose curve; as a rule, active = well fitted curve in the direction sought with a large enough effect; inconclusive = small, poorly fitted or top-dose-only effect, or another doubt; inactive = no such curve, though single readings can be large; an effect the other way counts as inactive or inconclusive. % is set by controls: 0 for no effect and ±100 for the full control effect; potency is the fitted concentration of half-maximal effect.
SMILES,TDP1 cell noCPT,VP16 counter,TDP1 inh,TDP1 cell CPT,RORg inh
CCC(C)NC(=O)c1ccc2nc(CCc3ccccc3)oc2c1 (configuration not stated),23µM*,.,-4%,?,.
Cc1cccc(Cn2c(=O)n(CC3CCC(C(=O)N4CCOCC4)CC3)c(=O)c3sccc32)c1 (configuration not stated),18µM*,.,2%,23µM*,.
CCOC(=O)CSc1nc2cc(OC)c(OC)cc2cc1C#N,18µM*,.,0%,?,.
CC1Cc2ccccc2N1C(=O)CSc1nnc(-c2ccccc2Cl)o1 (configuration not stated),?,.,-7%,26µM*,.
CN(C)CCNC(=O)c1onc(CSc2ccc(F)c(F)c2)c1C(=O)NCCN(C)C,16µM*,-9%,-1%,-26%,23%
O=C1CN(C(=O)c2ccccc2[N+](=O)[O-])C(c2ccccc2)c2cc(Br)ccc2N1 (configuration not stated),?,?,.,21µM*,33%
CC(C)CCN1CCN(Cc2coc3ccccc3c2=O)CC1CCO (configuration not stated),-22%,-2%,2%,-2%,-9%
CCOc1cccc2cc(-c3cn4cc(C)ccc4n3)c(=O)oc12,?,?,0%,?,0.79µM*
CN(C)c1ccc(/C=C/c2nc3ccccc3o2)cc1,?,.,.,9%,.
CCOC(=O)Cn1cc(Cl)c(=O)c(Cl)c1,-4%,1%,.,2%,-20%
O=c1c2ccccc2nc(N2CCN(c3cccc(Cl)c3)CC2)n1-c1ccccc1,2.9µM*,.,-2%,3.7µM*,.
CC(=O)Nc1ccc(Nc2nc(-c3c(C)nc4ccccn34)cs2)cc1,0.82µM*,.,.,1µM*,.
Cc1ccc(CNc2ncnc3c2c(-c2ccccc2)cn3-c2cccc(Cl)c2)cc1,18µM*,.,5%,?,.
CCOc1cc(N2CCOCC2)c(OCC)cc1NC(=O)COc1ccc2ccc(=O)oc2c1,.,-9%,0%,.,4%
CCC1=NC(c2ccccc2)N(O)C1(C)C (configuration not stated),-12%,-1%,-12%,-1%,2%
Cc1ccc(C)c(CN2C[C@H](Sc3ccccn3)C[C@H]2C(=O)Nc2ccc3sc(C)nc3c2)c1,-10%,.,.,0%[9.04 µM],.
COc1ccc(C(=O)NCCc2nnc(SCc3nc4ccccc4c(=O)[nH]3)n2C)cc1,4%,1%,1%,-2%,-3%
COc1ccc(C(=O)/C=C/Nc2cc(C)ccn2)cc1,-26%,?,-7%,-13%,0.2µM*
CN(CCOc1ccc(Cl)cc1)C(=O)c1cccc(S(=O)(=O)N2CCN(Cc3ccccc3)CC2)c1,21µM*,.,.,15µM*,.
O=C1/C(=C/C=C/c2ccco2)SC(=S)N1NS(=O)(=O)c1ccccc1,7%,2%,.,?,-9%
CN(C)c1ccc(CNC(=O)c2ccc3c(c2)N(C)C(=O)C2CCCCN32)cc1 (configuration not stated),?,.,5%,18µM*,.
NC(=S)NNC(=O)Nc1cccc(Cl)c1,0%,-9%,-3%,-4%,-11%
Cc1ccccc1OCC(=O)NCCNC(=O)c1ccncc1,-2%,5%,.,-13%,12%
O=C(c1nc(-c2ccccc2)n(-c2ccccc2)n1)N1CCN(S(=O)(=O)c2ccccc2)CC1,?,-5%,3%,-30%,13%
C=CC[C@H](CC(=O)N(CCO)Cc1ccccc1)C(=O)NCCOC(=O)[C@@H](CC=C)Cc1ccc(F)cc1,?,.,1%,?,.
SMILES,TDP1 cell noCPT,VP16 counter,TDP1 inh,TDP1 cell CPT,RORg inh
Cc1ccc(CN2C(=O)C(Cc3ccccc3)Nc3ncnc(N4CCN(c5ccccc5)CC4)c32)cc1 (configuration not stated),?,.,4%,?,.
COc1cccc(CNC(=O)COc2cc(=O)n(C)c3ccccc23)c1,-18%,.,0%,-26%,.
CCCCCCCCN1[C@@H](CC(C)=O)c2cc(C(F)(F)F)ccc2S1(=O)=O,13µM*,.,.,?,.
Cc1ccc(OCCn2c(CNc3cccc(C)c3)nc3ccccc32)cc1,?,.,9%,?,.
c1ccc(CSc2nnc(NC3CCCCC3)s2)cc1,21µM*,.,.,?,.
CC1CCCN(C(=O)Cc2cn(Cc3cccc(Cl)c3)c3ccccc23)C1 (configuration not stated),15µM*,-80%,3%,?,-24%[10 µM]
CC1CCCN(C(=O)CN2C(=O)C(C)Oc3ccccc32)C1 (configuration not stated),4%,-11%,-7%,13%,-11%
Cc1onc(-c2ccccc2Cl)c1C(=O)Nc1nnc(-c2ccc(Cl)cc2Cl)s1,?,?,4%,?,14µM*
O=C(COC(=O)c1ccc(Cl)c(S(=O)(=O)N2CCOCC2)c1)Nc1ccc2[nH]c(=O)[nH]c2c1,18%,.,0%,16%,.
O=C(CSc1nnc(CCc2ccccc2)n1-c1ccc(Cl)cc1)c1ccccc1,23µM*,?,-3%,?,11µM*
COc1ccc2c(c1)C(=O)C(=O)N2CC1COc2ccccc2O1 (configuration not stated),0.58µM*,-7%,.,1µM*,-27%
COc1ccc(C(=O)Nc2nc3ccccc3[nH]2)cc1S(=O)(=O)N1CCCC1,?,?,4%,-35%,11µM*
Nc1nc2n(n1)C(c1c(F)cccc1Cl)CC(c1ccc(F)cc1)N2 (configuration not stated),-21%,-15%,5%,-28%,36%
COc1cc(Br)cc(CN2CCN(C=O)CC2)c1O,?,12%,2%,26µM*,-26%
COc1ccc2[nH]cc(CCNC(=O)COc3ccc4ccc(=O)oc4c3)c2c1,21µM*,-3%,.,?,6%
Cc1ccc(CNC(=O)c2nc(SCc3ccccc3C)ncc2Cl)cc1,?,.,2%,?,.
O=c1cnc2cnc(N3CCNCC3)nc2n1Cc1ccc(F)cc1,-5%,-5%,.,1%,-6%
Cc1ccc(NCc2nc3ccccc3n2CCOc2ccccc2)cc1,18µM*,?,15%,?,?
COc1ccccc1CN(C)CC(=O)NC(=O)NC1CCCCC1,-1%,.,0%,?,.
O=C1COc2ccc(-c3cc(-c4ccc(Cl)cc4)c4c(n3)-c3ccccc3OC4)cc2N1,2.3µM*,.,2%,1µM*,.
CCN1CCN(CCCOc2ccc(-c3ccccc3)cc2)CC1,?,-19%,4%,?,14%
